In the library only some 2.6% were active in any assay of this set; here they are far more common.
PRMT1 inh – inhibitors of human PRMT1 | Q99873 | recombinant PRMT1, activity-based probe fluorescence polarization | inhibition, % at 2.79 µM | 1.3% of 370,000 active | AID 652257;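 active = inhibition above about 21% made by adding two undisclosed values, limit read from the data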
ABHD5-PLIN5 inh – ABHD5-PLIN5 protein interaction inhibition; 0.78% of 360,000 active; Split G. princeps luciferase complementation, luminescence, 4 h; inhibition, % at 4 µM; Q00G26+Q8WTS1;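 active = inhibition above the mean inhibition across every tested compound plus 3 SD, cut at about 22% in these data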;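 note: 0% = DMSO only wells and the 100% control is not disclosed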
NOD2-RIPK2 inh – NOD2-RIPK2 protein interaction inhibition; inhibition, % at 4.98 µM; 0.38% of 360,000 active; O43353; CHO BLA complementation NOD2-RIPK2, CCF4 ratio; AID 624267; in the data active = inhibition above about 21%;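 note: 0% = vehicle only and 100% = reference blocker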
Granule exo inh – lytic granule exocytosis inhibition; TALL-104 LAMP-1 surface exposure, flow cytometry; cells stimulated with thapsigargin and PMA; inhibition, % at 10 µM; 0.66% of 360,000 active; AID 651702;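 active = inhibition above about 55%, limit read from the data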
TLR9-MyD88 block – TLR9-MyD88 interaction inhibition | CHO BLA complementation TLR9-MyD88, CCF4 FRET ratio | inhibition, % at 4.98 µM | 0.21% of 340,000 active | AID 504734;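 active = inhibition above the mean over all tested compounds plus 3 SD, cut at about 21% in these data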;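 note: 0% = DMSO only wells and 100% = clavulanate BLA inhibitor control wells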
TLR4-MyD88 BLA – inhibitors of human TLR4-MyD88 binding; O00206+Q99836; HeLa CL3-4 TLR4/MyD88 BLA complementation, FRET ratio; inhibition, % at 8.4 µM; 0.18% of 200,000 active; AID 861; in the data active = inhibition above about 25%;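 note: 0% = vehicle and 100% = reference inhibitor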
Granule exo CP1 – blocks lytic granule exocytosis. shares compounds with Granule exo inh. TALL-104 cells, LAMP-1 externalization, flow cytometry; stimulated with PMA plus thapsigargin. inhibition, % at 10 µM. 11% of 1,500 active. AID 651954; in the data active = inhibition above about 60%;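 note: 0% = stimulated vehicle wells and 100% = unstimulated wells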
Numbers without * were called inactive; x = no result shown.

SMILES	PRMT1 inh	ABHD5-PLIN5 inh	NOD2-RIPK2 inh	Granule exo inh	TLR9-MyD88 block	TLR4-MyD88 BLA	Granule exo CP1
COc1ccc(-c2cn(Cc3ccc(C(=O)c4ccccc4)cc3)nn2)cc1	1	x	x	x	x	x	x
CCOCCCNC(=S)N1CCCN(c2nc3c(C)c(C)ccc3cc2C#N)CC1	1	-6	-3	91*	-6	7	79*
Cc1ccc(CN2C(=O)c3ccccc3NC2c2cc(Br)ccc2O)cc1 (stereo not given)	10	-6	2	74*	1	x	-2
CCOC(=O)c1ccc(NC(=O)c2ccc(C)c(S(=O)(=O)N3CCOCC3)c2)cc1	-2	1	-2	76*	-5	6	74*
CC1COCC(C)N1C1=C(Cl)C(=O)c2ccccc2C1=O (stereo not given)	8	-49	-9	91*	-6	x	60*
COC(=O)[C@]12C[C@H](CC(=O)NCc3cccc(C(F)(F)F)c3)C(=O)N(Cc3ccc(Cl)cc3Cl)C1=C[C@H](COCc1ccccc1)O[C@@H]2C	5	x	x	x	x	x	x
CCC(C)N1CCC(Oc2ccc(C(=O)NCc3ccccn3)cc2)CC1 (stereo not given)	-5	0	4	-6	-12	x	x
Cc1cc(C)nc(/N=C(\N)Nc2cccc(OCc3ccccc3)c2)n1	-6	6	7	85*	-11	x	-10
Cc1cccc(CCN(CC(=O)NCc2ccc(F)cc2)C(=O)c2csnn2)c1	-1	10	-2	68*	6	x	-4
CN(C)CCCN(C(=O)c1ccc(C(=O)c2ccccc2)cc1)c1nc2ccc(F)cc2s1	1	10	4	59*	-4	x	10
COc1ccc(C(=O)c2[nH]c(N)c(C(=O)c3c[nH]c4ccccc34)c2-c2ccc(F)c(OC)c2)cc1	-1	x	x	x	x	x	x
COc1ccccc1CNc1nc(NCc2ccccc2)nc2ccsc12	0	18	-22	25	x	x	x
Cc1cc(Nc2cccc(Cl)c2)c2ccccc2n1	1	12	-2	78*	-10	x	-8
CCCCc1ccc(NC(=O)CSc2nc(=O)n(CCN(CC)CC)c3c2CCC3)cc1	-1	3	12	84*	0	x	21
CCCS(=O)(=O)N1CCCC(C(=O)Oc2ccccc2Cl)C1 (stereo not given)	-1	4	-1	68*	5	x	-14
COc1cccc(-c2cnc3c(NC=O)cc(-c4cc(C)c(O)c(C)c4)cn23)c1	6	-3	-7	63*	x	x	14
CCN(CC)C(=O)CC[C@@H]1CC[C@]2(CCCN(Cc3cccnc3)C2)O1	-2	x	x	x	x	x	x
CN(CCN(C)C(C)(C)C)C(=O)C(c1ccccc1)c1ccccc1	-2	6	-4	2	-1	x	x
COc1ccc(-c2cc(CNc3nc(NCc4ccccc4OC)nc4ccsc34)on2)cc1	-1	10	-1	66*	x	x	52
COc1ccc(NC(=O)CC2Nc3cccc4cccc(c34)NC2=O)cc1 (stereo not given)	3	5	-17	61*	2	-7	-13
CCN(CC)C(=O)C1CCCN(Cc2cccc(Oc3ccccc3)c2)C1 (stereo not given)	-4	-1	-1	68*	-6	x	-13
Cc1cc(C)cc(N(CC(=O)NC2CCC(C)CC2)S(=O)(=O)c2ccc(C(C)(C)C)cc2)c1 (stereo not given)	-5	x	x	x	x	x	x
N#C/C(=C\c1ccc([N+](=O)[O-])o1)c1nc2ccccc2[nH]1	-1	x	x	x	x	10	x
O=C(Cc1ccc(NC(=O)C2CCCN(C(=O)c3ccccc3)C2)cc1)Nc1cccc(C(=O)N2CCCCC2)c1 (stereo not given)	-4	x	x	x	x	x	x
O=[N+]([O-])c1ccc(SN2CCCCC2)c([N+](=O)[O-])c1	7	x	x	x	x	x	x
SMILES	PRMT1 inh	ABHD5-PLIN5 inh	NOD2-RIPK2 inh	Granule exo inh	TLR9-MyD88 block	TLR4-MyD88 BLA	Granule exo CP1
O=C1NC[C@H](Cc2ccccc2)N(CCc2cccc(F)c2)C1=O	0	3	-5	61*	-3	x	-13
C[C@H](CO)N1C[C@H](C)[C@@H](CN(C)Cc2ccccc2)Oc2c(NC(=O)Cc3ccccc3)cccc2C1=O	-1	9	0	-4	-11	x	x
COc1cc(CN2CCC(C(=O)NCCC(C)C)CC2)ccc1OCc1ccccc1	1	1	-1	63*	-16	x	-12
CCN(c1ccc(OC)cc1)S(=O)(=O)c1ccc(-c2cc(C)no2)s1	1	-4	2	75*	7	x	-5
CNC(C)C(=O)NC(C(=O)N1CCCC1C(=O)Nc1cccc2ncccc12)C(C)C (stereo not given)	-4	x	x	x	x	x	x
CCc1ccc(CNC(=O)C2CCCN(c3nnc(C)c4c(C)n(-c5ccccc5)nc34)C2)cc1 (stereo not given)	0	-2	4	58*	-1	x	87*
COc1ccc(C(=O)N(C)CCOc2ccc(Cl)cc2)cc1S(=O)(=O)N1CCCC1	-5	0	-1	4	2	x	x
O=C(NC1CCN(C(=S)NCCc2ccccc2)CC1)C1CCCCC1	3	0	-4	0	-9	-18	x
CCCN(C(=O)c1cc(S(=O)(=O)N2CCCCCC2)ccc1OC)C1CCS(=O)(=O)C1 (stereo not given)	-1	8	-10	3	-3	x	x
COC(=O)C1=C(C)N(C)C(=NCC2CC2)NC1c1cccc(F)c1 (stereo not given)	4	x	x	x	x	x	x
CCCCOCCCNC(=O)C[C@H]1C[C@@]2(C(=O)OC)C(=C[C@H](C3CCCC3)O[C@@H]2C)N(Cc2ccccc2)C1=O	3	x	x	x	x	x	x
COC(=O)c1cc(=O)n(Cc2ccc(F)cc2)c(=Nc2ccccc2)s1	1	4	0	-5	6	x	x
Cc1ccc(S(=O)(=O)CCC(=O)N(CCCN2CCOCC2)c2nc3ccccc3s2)cc1	1	3	-13	65*	-6	x	-8

High-throughput results as filed in PubChem BioAssay.
